Bioassay records (PubChem)
RORgamma inh = qHTS for inhibitors of ROR gamma transcriptional activity | 310,000 compounds, 5.4% hits | AID 2551, 2010 | Drosophila S2 Gal4-RORgamma UAS-luciferase reporter, 20 h | Potency, µM (series often up to 53.6 µM), actives largely listed as inhibitors; also: nearly all actives have a fitted effect of over 60% in size
Target sequence (P51450 whole entry, looked up, the tested form may be a part): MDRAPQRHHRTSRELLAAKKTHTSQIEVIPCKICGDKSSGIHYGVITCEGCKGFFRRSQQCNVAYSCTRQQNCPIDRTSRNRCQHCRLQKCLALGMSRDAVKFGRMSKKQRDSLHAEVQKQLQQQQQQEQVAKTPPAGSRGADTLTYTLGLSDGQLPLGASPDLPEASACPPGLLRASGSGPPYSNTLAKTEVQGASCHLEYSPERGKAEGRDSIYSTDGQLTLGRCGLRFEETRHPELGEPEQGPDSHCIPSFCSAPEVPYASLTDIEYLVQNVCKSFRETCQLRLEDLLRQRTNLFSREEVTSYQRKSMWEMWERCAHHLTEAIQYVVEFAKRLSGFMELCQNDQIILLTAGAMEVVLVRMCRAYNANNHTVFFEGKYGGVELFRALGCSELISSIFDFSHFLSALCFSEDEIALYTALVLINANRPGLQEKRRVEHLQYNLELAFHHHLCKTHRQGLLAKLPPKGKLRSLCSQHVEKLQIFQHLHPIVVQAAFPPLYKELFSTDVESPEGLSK
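A Gal4/UAS one-hybrid system in insect cells: metallothionein-promoter Gal4–ROR gamma fusion plus Photinus luciferase reporter. Copper sulfate 700 uM final, 20 hr ambient incubation, luminescent detection after 10 min with reagent.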
CtBP-E1A blk = qHTS Assay for Inhibitors of the CtBP/E1A Interaction. activity change, % (test concentration not listed). 340,000 compounds, 0.49% hits. CtBP / adenovirus E1A interaction (AlphaScreen). AlphaScreen GST-E1A/His-CtBP binding, 1536-well; stronger effect = lower value; in the data active = activity change below about -65%; inconclusive = mostly about -30% to -63%
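Homogeneous bead-based format: GST-tagged E1A captured on glutathione donor beads, His-tagged CtBP on nickel acceptor beads; compounds precede bead addition by 2 h at 37 °C.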
Gal4-VP16 FLuc = VP16 counterscreen qHTS for inhibitors of ROR gamma transcriptional activity; Drosophila S2 Gal4-VP16 UAS-luciferase, luminescence, 20 h; 310,000 compounds, 3.5% hits; Potency, µM (doses to about 53.6 µM), most hits filed as inhibitors;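 also: Gal4-VP16 expression switched on by copper sulfate through the metallothionein promoter; nearly all actives have a fitted effect of over 50% in size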
Six1-Eya2 inh = qHTS Assay for Inhibitors of the Six1/Eya2 Interaction. Homeobox protein SIX1 (Homo sapiens) + Protein phosphatase EYA2 (Homo sapiens), …. AlphaScreen GST-Six1/His-Eya2 binding, biochemical; stronger effect = lower value. activity change, % (no concentration beside the values). 360,000 compounds, 0.56% hits; in the data active = activity change below about -65%; inconclusive = mostly about -30% to -63%
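AlphaScreen with GST-Six1 and His-Eya2 (5X mix: 250 nM and 500 nM), glutathione donor and nickel acceptor beads; buffer 50 mM Tris pH 8.0, 300 mM NaCl, 1 mM TCEP; 1 h at 37 C in the dark.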
p53 reactivation = qHTS assay for re-activators of p53 using a Luc reporter; H1299 p53-A138V BP100-luciferase reporter, luminescence, 24 h; Potency, µM (titrated, usually from 92.2 µM), hits mostly activators; 320,000 compounds, 0.063% hits; AID 504706, 2011; also: nearly all actives have a fitted effect of over 45% in size
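H1299 (p53-null), stable ts p53-A138V + BP100-Luc; 1000 cells/well, Opti-MEM/10% FBS; cpd 4 pt, 1:5; 24 h, 37 deg C, 5% CO2; detection reagent 10 min RT; luminescence.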
Of the large screens only hits and unclear results are named; the others gave an inactive call; ! = not confirmed by another sample. Sampled rows, rich in hits. Any-hit rate of the full collection: about 5.4%. Unless noted, calls follow the shape of the dose curve; as a rule, active = well fitted curve in the direction sought with a large enough effect; inconclusive = small, poorly fitted or top-dose-only effect, or another doubt; inactive = no such curve, though single readings can be large; an effect the other way counts as inactive or inconclusive.

O=S1(=O)N=C(N/N=C/c2ccco2)c2ccccc21	RORgamma inh 7.9µM, Gal4-VP16 FLuc inconclusive
COc1ccc(Oc2nc(-c3ccccn3)nc3ccccc23)cc1	RORgamma inh 0.4µM, CtBP-E1A blk -66, Gal4-VP16 FLuc 2.5µM, Six1-Eya2 inh -86
Oc1c(CN2CCCCC2)cc(COCc2ccccc2)c2cccnc12	RORgamma inh 0.32µM, Gal4-VP16 FLuc 0.0089µM, Six1-Eya2 inh -85
Brc1ccc(C2=Nn3c(Cn4nnc5ccccc54)nnc3SC2)cc1	none
CCOc1ccc(CCNC(=O)c2ccccc2OCc2c(C)noc2C)cc1OCC	none (no result: RORgamma inh, Gal4-VP16 FLuc)
COc1ccc(C(=O)NNC(=S)NC2CCCCC2)cc1OC	RORgamma inh 7.9µM, Gal4-VP16 FLuc inconclusive
BrC(=C\c1ccccc1)/C=N/n1cnnc1	RORgamma inh 7.1µM, Gal4-VP16 FLuc inconclusive (no result: CtBP-E1A blk)
Cc1ccc(C)c(C(=O)c2ccccc2NC(=O)c2ccccn2)c1	none
CCc1c(C(=O)N/N=C/c2cccs2)nnn1-c1nonc1N	RORgamma inh 12.6µM, Gal4-VP16 FLuc inconclusive, p53 reactivation inconclusive
COc1ccccc1C(=O)Nc1nnc(-c2ccc3c(c2)CCCC3)o1	Gal4-VP16 FLuc 4µM
CSc1ncccc1C(=O)Nc1nccs1	RORgamma inh 10µM
CCc1ccc(OCc2ccccc2C(=O)Nc2ccc3nc(C)cc(N)c3c2)cc1	RORgamma inh 11µM, Gal4-VP16 FLuc inconclusive (no result: CtBP-E1A blk, Six1-Eya2 inh, p53 reactivation)
CN1CCN(CC(=O)N2N=C(c3cccs3)CC2c2ccco2)CC1 (stereo unspecified)	Gal4-VP16 FLuc inconclusive
Cc1ccoc1C(=O)Nc1ccc(CC(=O)O)cc1	RORgamma inh 0.5µM, Gal4-VP16 FLuc inconclusive
Cc1cccc(C(=O)NC(C(=O)Nc2nc(-c3ccccn3)cs2)C(C)C)c1 (stereo unspecified)	RORgamma inh 7.9µM, Gal4-VP16 FLuc inconclusive, Six1-Eya2 inh inconclusive, p53 reactivation inconclusive (no result: CtBP-E1A blk)
Fc1ccc(Br)cc1C1C=C(c2ccc(Br)cc2)Nc2ncnn21 (stereo unspecified)	RORgamma inh 6.3µM, Gal4-VP16 FLuc inconclusive
CCOC(=O)N/N=C/c1ccc(N(CC)CC)cc1O	RORgamma inh inconclusive, Gal4-VP16 FLuc inconclusive, p53 reactivation inconclusive
COc1cc2c(cc1NC(=O)COC(=O)c1ccccc1)oc1ccccc12	none (no result: CtBP-E1A blk, Six1-Eya2 inh)
O=C(COC(=O)c1ccccc1-n1cnnn1)c1ccc(F)c(F)c1	none (no result: RORgamma inh, Gal4-VP16 FLuc)
CNc1cc(C(F)(F)F)nc(-c2ccccn2)n1	RORgamma inh 0.71µM, Gal4-VP16 FLuc 13µM
Cc1cccc2nc(-c3cccnc3)c(NCCC(C)C)n12	RORgamma inh 8.9µM, Gal4-VP16 FLuc inconclusive
COc1ccc(-c2nsc3c(N4CCCCC4C)ncnc23)cc1 (stereo unspecified)	RORgamma inh 0.28µM, Gal4-VP16 FLuc inconclusive (no result: CtBP-E1A blk)
O=C(NCc1ccc(F)cc1)c1cccnc1C(=O)O	none
COc1cc(NC(=S)Nc2ccccn2)cc(OC)c1OC	RORgamma inh 3.5µM, Gal4-VP16 FLuc 22µM
CCOc1ccc(-c2c(C(=O)N/N=C/c3ccoc3)nnn2-c2nonc2N)cc1	RORgamma inh inconclusive, Gal4-VP16 FLuc inconclusive
Cc1ccc(/C=C2\SC(=S)N(CCCC(=O)Nc3cccc(C(=O)O)c3)C2=O)cc1	RORgamma inh inconclusive
O=[N+]([O-])c1cc(Cl)ccc1N1CCN(c2cccc(C(F)(F)F)c2)CC1	RORgamma inh inconclusive, CtBP-E1A blk inconclusive, Six1-Eya2 inh inconclusive
Cc1ccc(NC(=O)c2ncn(CCCN(C)CCc3ccccn3)n2)cc1C	none (no result: RORgamma inh, Gal4-VP16 FLuc, p53 reactivation)
CC(=O)O[C@@H]1C[C@H]2C(C)(C)C(=O)C=C[C@]2(C)[C@H]2CC[C@@]3(C)[C@H](c4ccoc4)OC(=O)[C@H]4O[C@]43[C@@]21C	RORgamma inh inconclusive
CCOc1cc(C)c(C(C)C)cc1S(=O)(=O)NCc1ccccn1	RORgamma inh 10µM (no result: p53 reactivation)
Cn1nnc(NC(=O)c2ccco2)n1	none
CCn1c(-c2ccc3ncccc3c2)n[nH]c1=S	RORgamma inh 11µM, Gal4-VP16 FLuc inconclusive
NC(=S)n1[nH]c(-c2ccccc2)c(N=Nc2ccccc2C(=O)N2CCOCC2)c1=O	RORgamma inh 2µM
COC(=O)c1c(C(C)=O)c(C)n(C)c1C	none
COc1ccccc1OC(=O)c1cc2ccccc2oc1=O	none (no result: p53 reactivation)
Nc1ncnc2c1ncn2[C@@H]1O[C@H](C(=O)N(CCC2=CCCCC2)CC2CC2)[C@@H](O)[C@H]1O	none (no result: RORgamma inh, Gal4-VP16 FLuc, p53 reactivation)
C=CCn1c(C)c(C(C)=O)c(N2CCN(C(c3ccccc3)c3ccccc3)CC2)nc1=S	RORgamma inh 18µM, Gal4-VP16 FLuc inconclusive
C[C@H](NC(=O)c1nc[nH]c1C(=O)NCC(=O)OCc1ccccc1)C(=O)OC(C)(C)C	Gal4-VP16 FLuc inconclusive
COc1ccc([C@H]2C(C(=O)O)=C[C@@H](C(C)(C)C)N2S(=O)(=O)c2ccccc2)cc1	none (no result: RORgamma inh, Gal4-VP16 FLuc)
COc1ccccc1OCCNC(=O)C1CCN(C(C)=O)CC1	none
Oc1ccc2ccccc2c1C1Nc2cccc3cccc(c23)N1	RORgamma inh inconclusive, Gal4-VP16 FLuc inconclusive
CCOC(=O)C1=C(COC(=O)c2ccc(Cl)cc2[N+](=O)[O-])NC(=O)NC1C (stereo unspecified)	none (no result: RORgamma inh, Gal4-VP16 FLuc)
S=C(NCc1ccco1)Nc1ccccn1	RORgamma inh 1.8µM, Gal4-VP16 FLuc 13µM
OCC[C@@H]1C[C@H](O)[C@@H](O)[C@]2(OCCc3ccccc32)O1	Six1-Eya2 inh -83 (no result: p53 reactivation)
C#CCOCCOCCOCCNc1nc(N2CCN(C(=O)[C@H](C)n3cc(CCC(=O)O)nn3)CC2)nc(N2CCN(C(=O)[C@H](CCCCN)n3cc(CCCC)nn3)CC2)n1	none (no result: RORgamma inh, Gal4-VP16 FLuc, p53 reactivation)
CCOC(=O)c1cnn(-c2cc(C)c3ccccc3n2)c1N	RORgamma inh 0.11µM, Gal4-VP16 FLuc inconclusive
CC(=O)Nc1ccc(-n2nnnc2SCC(=O)Nc2cccc(NC(=O)c3ccco3)c2)cc1	p53 reactivation inconclusive
N#Cc1c(SCC(=O)Nc2nccs2)nc2c(c1-c1ccco1)CCCC2	RORgamma inh 10µM
Cc1ccc(CNc2nc3ccccc3n2C)cc1	RORgamma inh 10µM, Gal4-VP16 FLuc inconclusive (no result: p53 reactivation)
O=C(NCc1ccco1)c1ccc2ccccc2c1	RORgamma inh inconclusive, Gal4-VP16 FLuc 10µM, p53 reactivation inconclusive
